Measured values published in PubChem BioAssay (NCI).
The panel holds about 83,000 compounds, 20% with a hit somewhere; the sample as a whole holds those more often.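 Compound tested at a single concentration for 48 hours in 96-well plates; a percent growth value below 10 was scored as active.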 A number with no mark means an inactive call. Activity calls are given as the source filed them.

How the values were obtained:
Test in all cases: NCI-60 one-dose screen, 48 h (100 = growth as untreated, 0 = no growth, -100 = all killed)
[1] = tested on: SR leukemia; details: 10 µM unless noted
[2] = tested on: RPMI-8226 leukemia; details: 10 µM unless noted
[3] = tested on: OVCAR-8 ovarian; details: 10 µM unless noted
[4] = tested on: OVCAR-5 ovarian; details: 10 µM unless noted
[5] = tested on: OVCAR-4 ovarian; details: 10 µM unless noted
[6] = tested on: SK-OV-3 ovarian; details: 10 µM unless noted
[7] = tested on: IGROV1 ovarian; details: 10 µM unless noted
[8] = tested on: OVCAR-3 ovarian; details: 10 µM unless noted
[9] = tested on: NCI/ADR-RES ovarian; details: 10 µM unless noted
[10] = tested on: T-47D breast; details: 10 µM unless noted
[11] = tested on: BT-549 breast; details: 10 µM unless noted
[12] = tested on: MDA-MB-435 melanoma; details: 10 µM unless noted
[13] = tested on: SW-620 colon; details: 10 µM unless noted
[14] = tested on: MCF7 breast; details: 10 µM unless noted
[15] = tested on: HCT-116 colon; details: 10 µM unless noted
[16] = tested on: KM12 colon; details: 10 µM unless noted
[17] = tested on: HCC-2998 colon; details: 10 µM

| SMILES | growth [1] | growth [2] | growth [3] | growth [4] | growth [5] | growth [6] | growth [7] | growth [8] | growth [9] | growth [10] | growth [11] | growth [12] | growth [13] | growth [14] | growth [15] | growth [16] | growth [17] |
| --- | --- | --- | --- | --- | --- | --- | --- | --- | --- | --- | --- | --- | --- | --- | --- | --- | --- |
| CC1(C)NC(=O)c2[nH]c3c(Cl)c(Cl)ccc3c2C1C#N (stereo not drawn) | 67.5% | 69.6% | 89.2% | 85.2% | 60.7% | 100% | 100% | 82.4% | 85% | 59.2% | 73.3% | 88.1% | 105% | 87% | 83.6% | 93.4% |  |
| CC(C)c1cc(CNc2nc(Nc3cc(C4CC4)[nH]n3)cc(N3CCN(C)CC3)n2)on1 | -5.3% (active) | -13.3% (active) | 6.51% (active) | 18.5% | -8.07% (active) | 0.435% (active) | 8.34% (active) | 15.5% | 39.2% | 6.24% (active) | -21.9% (active) | -10.9% (active) | 7.6% (active) | 11.5% | 3.46% (active) | 4.41% (active) |  |
| C#Cc1cccc(Nc2ncnc3cc(OC)c(OCCCCCCC(=O)NO)cc23)c1 | 1.46% (active) | -14.9% (active) | -21.5% (active) | -8.42% (active) | 6.28% (active) | -58.2% (active) | -41.3% (active) | -19.9% (active) | 14.4% | -24.4% (active) | -7.81% (active) | -28.1% (active) | -22.6% (active) | 8.28% (active) |  | 5.62% (active) | -53.5% (active) |
| O=C(Nc1cnn2ccc(N3CCC[C@@H]3c3cc(F)ccc3F)nc12)N1CC[C@H](O)C1 | 72.1% | 91.1% | 80.4% | 114% | 117% | 79.6% | 105% | 99.9% | 97% | 78.3% | 90.5% | 93% | 106% | 99.7% | 83.1% | 26.7% |  |
| COc1cc2ncnc(Oc3cccc(NC(=O)Nc4cc(C(C)(C)C(F)(F)F)on4)c3)c2cc1OC | 28.5% | 30.6% | 25.1% | 12.8% | 36.3% | -26.5% (active) | -11.1% (active) | 50.4% | 23.9% | 9.47% (active) | 37.4% | 13.3% | 27.4% | 37.8% |  | 42.4% | 52.8% |
| CCCS(=O)(=O)Nc1ccc(F)c(C(=O)c2c[nH]c3ncc(-c4ccc(Cl)cc4)cc23)c1F | 15.3% | 29.2% | 32.1% | 49% | 49.3% | -0.481% (active) | 22.1% | 65.4% | 48.9% | 8.42% (active) | 41.1% | 13.4% | 78.5% | 44.6% | 27.3% | 32% |  |
| C=CC(=O)Nc1cc2c(Nc3ccc(F)c(Cl)c3)ncnc2cc1OCCCN1CCOCC1 | -8.22% (active) | -9.72% (active) | -17.6% (active) | 35.6% | 8.1% (active) | -16.3% (active) | -67.5% (active) | 14.7% | 13.8% | -0.739% (active) | -10.8% (active) | 23.6% | -53.5% (active) | 13.7% | -70.8% (active) | 19.1% |  |
| COc1ccc(COc2cc3oc(=O)c4cc(C(C)O)ccc4c3cc2OC)cc1 (stereo not drawn) | 18.6% | 68% | 25% | 86% | 53.8% | 40.5% | 57.6% | 58.6% | 56.1% | 44.2% | 59.8% | 3.55% (active) | 49.7% | 45.6% | 49% | 53% |  |
| C[C@@H](Oc1cc(C(=O)Nc2ccc(C(=O)N3CCN(C)CC3)cc2)nnc1N)c1c(Cl)ccc(F)c1Cl | 0.634% (active) | 36.7% | 63.1% | 75.3% | 78.2% | 66.9% | 86% | 91.6% | 76.5% | 59.4% | 71.7% | 68.8% | 98.1% | 47.1% | 49.4% | 23% |  |
| O=c1[nH]c([C@@H]2CCCN2)nc2c1oc1ccc(Cl)cc12 | 34.1% | 86.6% | 72.9% | 49.8% | 84.5% | 24% | 81.3% | 65% | 82.9% | 56.4% | 58.5% | 73.3% | 22.7% | 49.2% | 33.6% | 31.6% |  |
| c1cn2cc(-c3ccc4cn[nH]c4c3)nc(Nc3ccc(N4CCOCC4)cc3)c2n1 | 50% | 63.4% | 20% | 64.2% | 3.99% (active) | 21% | 58.7% | 71.9% | 39.2% | 49.2% | 66.2% | 76.8% | 69.2% | 66.2% | 52.4% | 20.5% |  |
| CO[C@@H](C)Cn1c(=O)n(C)c2cnc3ccc(-c4cncc(C(C)(C)O)c4)cc3c21 | -2.77% (active) | -16.8% (active) | -13% (active) | 5.28% (active) | -14.6% (active) | -36.5% (active) | -25.7% (active) | 8.39% (active) | -1.12% (active) | -21.9% (active) | -6.62% (active) | 0.636% (active) | 9.31% (active) | 6.25% (active) | 3.72% (active) | 5.54% (active) |  |
| C=CC(=O)Nc1cccc(Oc2nc(Nc3ccc(N4CCN(C)CC4)cc3)nc3ccsc23)c1 | -23.5% (active) | -29.8% (active) | -38.8% (active) | 8.45% (active) | -63.6% (active) | -2.6% (active) | -69.9% (active) | -80.7% (active) | -3.05% (active) | -51% (active) | -37.5% (active) | -93.3% (active) | -62.2% (active) | -60.9% (active) | -89.2% (active) | -79.1% (active) |  |
| O=C1NC(=O)/C(=C/c2ccc3nccc(-c4ccncc4)c3c2)S1 | -26.5% (active) | -16.5% (active) | -18.8% (active) | -30.1% (active) | -22.7% (active) | -60.3% (active) | -60.1% (active) | -30.4% (active) | -14.6% (active) | -41.7% (active) | -36.7% (active) | -11% (active) | 1.44% (active) | 0.645% (active) | -38.6% (active) | 1.44% (active) |  |
| Cc1ccc(Nc2nccc(N(C)c3ccc4c(C)n(C)nc4c3)n2)cc1S(N)(=O)=O | 18% | 20.8% | 20.4% | 9.38% (active) | 31.3% | -1.9% (active) | 3.2% (active) | 39.9% | 48.5% | 4.07% (active) | 25.8% | 19.3% | 19.3% | 32.3% |  | 15% | -5.85% (active) |
| O=C1NC(=O)C(c2cnc3ccccn23)=C1c1cn2c3c(cc(F)cc13)CN(C(=O)N1CCCCC1)CC2 | 10% | 60.8% | 19.7% | 102% | 38.7% | 39.4% | 53.3% | 52.8% | 74.4% | 33.8% | 61.1% | 51.2% | 59.6% | 35.2% | 17.1% | 46.2% |  |
| COc1ccc2c(OCc3nnc4ccc(-c5ccccc5)nn34)ccnc2c1 | 80.9% [2.5 µM] | 104% [2.5 µM] | 102% [2.5 µM] | 87.3% [2.5 µM] | 100% [2.5 µM] | 73.3% [2.5 µM] | 106% [2.5 µM] | 110% [2.5 µM] | 76.3% [2.5 µM] | 71.1% [2.5 µM] | 102% [2.5 µM] | 103% [2.5 µM] | 109% [2.5 µM] | 93.4% [2.5 µM] | 98.4% [2.5 µM] | 94.3% [2.5 µM] |  |
| O=C(Nc1ccc(-c2ccnc(Nc3ccc(N4CCOCC4)cc3)n2)cc1)[C@@H]1CCCN1 | 4.92% (active) | 57% | 72.2% | 76.8% | 71.4% | 42.6% | 60.8% | 76.5% | 87.3% | 56.1% | 50.9% | 57.7% | 76.6% | 58% | 34.1% | 35.6% |  |
